Consider ten compounds from PubChem BioAssay.

The assay is described as follows: binders from COS7 lysate, DM2A8 probe, primary screen, torsin A project, cell lysate, small-molecule microarray, fluorescence 635/667 (AID 1065). Particulars: higher = more signal, COS7 lysate expressing mutant human TOR1A.
For `CCOC(=O)C=Cc1cc(F)ccc1O`, the composite z-score was 0.17.

Regarding `[N-]=[N+]=Nc1ccccc1[C@@H]1OC(c2ccc(OCCCO)cc2)=N[C@]1(Cc1ccccc1)C(=O)NCc1ccccc1`, the composite z-score was found to be 1.72. The figure for `Cc1ccccc1C(O)C1C=CC2C(=O)NC(=O)C2N1Nc1ccc(Cl)cc1Cl` (stereo not given) is 0.328. The figure for `COc1ccc([Si](C)(C)[C@H]2[C@H](CCO)O[C@@]3(C(=O)N(Cc4ccccc4)c4ccc(N5CCOC5=O)cc43)[C@@H]2C)cc1` is 0.0044; for `COCC1C2CC[C@H]3C(OCc4ccc(OC)cc4)OC[C@]4(C)[C@H]3C2=C(CN4C(=O)OC(C)(C)C)[C@H](C)C1COC` (stereo not given in full) it is 0.0867; for `COCCOC(=O)N1C(=O)[C@@]2(c3cc(C#CC4(O)CCCCCC4)ccc31)[C@H](C(=O)N1CCN(c3ncccn3)CC1)[C@H]1C(=O)O[C@H](c3ccccc3)[C@H](c3ccccc3)N1[C@@H]2c1ccccc1OCCO` it is 0.825. The figure for `COc1ccc(C(=O)Nc2cccc(CN3C(=O)[C@@]4(O[C@@H](CC(=O)N(CCO)Cc5ccccc5)[C@H]([Si](C)(C)c5ccc(OC)cc5)[C@H]4C)c4ccccc43)c2)cc1` is 0.741.

For `COCCOC(=O)N1C(=O)[C@@]2(c3cc(C#CCNC(N)=O)ccc31)[C@H](c1ccc(O)cc1)N1[C@H](c3ccccc3)[C@H](c3ccccc3)OC(=O)[C@H]1[C@@H]2C(N)=O`, the composite z-score was -0.412.

The compound `O=C1C2C=CC(C(O)c3cccc(O)c3)N(Nc3ccccc3)C2C(=O)N1c1ccccc1` (stereo not given) showed a composite z-score of -0.73. In the case of `COc1ccc([Si](C)(C)[C@@H]2[C@@H](CC(=O)N3Cc4ccccc4C[C@H]3CO)O[C@]3(C(=O)N(c4ccccc4)c4ccccc43)[C@H]2C)cc1` it was 1.02.
